Experimental data published in PubChem BioAssay (NCATS).
Inconclusive results are not listed. The source made the active and inactive calls. Calls follow the shape of the dose curve; as a rule, active = well fitted inhibition curve with a large enough effect; inconclusive = small, poorly fitted or top-dose-only effect; inactive = flat fitted curve, though single readings scatter.

molecular target: Calcium and integrin-binding protein 1 (Homo sapiens) (UniProt Q99828); experiment: Primary qHTS for Identification of Calcium Integrin Binding Protein 1 (CIB1) Competitor (AID 1508620); conditions: CIB1-GST / FITC-alphaIIb peptide fluorescence polarization; series mostly up to 114 µM; activity change, negative = inhibition: at the top concentration;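 also: GST tagged CIB1 binding a fluorescein labelled alphaIIb integrin peptide tracer; top concentration of the series differs between compounds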
How it was run: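 Fluorescence polarization competition: CIB1-GST (1 uM final) preincubated with compound 15 min at room temperature, then FITC-labeled alphaIIb peptide (100 nM final) added for another 15 min. Polarization read at Ex 480/Em 540.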
% is scaled to controls: 0 for no effect and ±100 for the full control effect.

Calcium and integrin-binding protein 1 (Homo sapiens), sequence (Q99828 whole entry, looked up): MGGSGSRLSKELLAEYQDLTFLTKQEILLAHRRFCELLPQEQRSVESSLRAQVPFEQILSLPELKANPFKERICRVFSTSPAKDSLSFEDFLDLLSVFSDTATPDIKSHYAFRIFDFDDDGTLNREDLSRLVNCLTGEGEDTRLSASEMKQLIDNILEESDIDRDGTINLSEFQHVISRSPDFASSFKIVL

Structure (SMILES) | activity change, negative = inhibition | Potency
N#Cc1nc(Nc2cccc(Cl)c2)c2ncn(C3CCCC3)c2n1 | 7.83% (inactive) | 
COc1cc(OC)c(C(CC(=O)N2CC(C)CC(C)C2)c2ccc3c(c2)OCO3)c(OCC(N)=O)c1 (stereo not given) | -2.25% [at 228 µM] (inactive) | 
Cc1cccc(C)c1-n1c(SCC(=O)Nc2ccc(F)cc2)nnc1-c1cccc([S+](=O)([O-])N2CCCC2)c1 | -0.159% (inactive) | 
Cc1ccc(NC(=O)CN2C(=O)N/C(=C\c3cccn3-c3ccc([S+](N)(=O)[O-])cc3)C2=O)cc1 | -5.38% (inactive) | 
O=C(NCc1ccccc1)n1cc(P(=S)(c2ccccc2)c2ccccc2)c2ccccc21 | -0.464% (inactive) | 
CCCN(C)c1ncnc2ccc(-c3ccc4c(c3)OCO4)cc12 | -0.106% (inactive) | 
Cn1nnnc1Sc1ncnc2scc(-c3ccccc3[N+](=O)[O-])c12 | 1.22% (inactive) | 
Cc1nc(-c2ccccc2C(C)C)nc(NCc2ccc(-c3cccnc3)cc2)c1C | 4.31% (inactive) | 
CCNC(=O)c1ccc(-c2ccc3ncnc(NCCc4cnc[nH]4)c3c2)o1 | -12.5% (inactive) | 
O=C1CCc2cc(S(=O)(=O)Nc3cccc(Oc4ccccc4)c3)ccc2N1 | -4.09% (inactive) | 
CCc1nnc2sc(-c3ccc(C)c(NC(=O)c4ccc(-c5cccc(Cl)c5)o4)c3)nn12 | 1.32% (inactive) | 
COc1cc(OC)cc(-c2nnc3n2N=C(c2ccccc2OC)CS3)c1 | -0.382% (inactive) | 
Cc1noc(C)c1-c1ccc2ncnc(NCc3ccc(F)cc3)c2c1 | 1.07% (inactive) | 
O=C(Nc1ncc(Cc2ccc(C(F)(F)F)cc2)s1)c1cnc(-c2ccccc2)s1 | 7.75% (inactive) | 
Cc1nc(-c2ccccc2)oc1-c1ccc2ncnc(NCc3ncc[nH]3)c2c1 | -6.5% (inactive) | 
Oc1ccc(CNc2ccc3ccccc3n2)c2cccnc12 | -3.86% (inactive) | 
Oc1cc(NCc2ccc(Cl)cc2)cc2cccnc12 | 0.389% (inactive) | 
CCOC(=O)c1[nH]c2c(c1C)C(=O)CC(c1ccco1)C2 (stereo not given) |  | inactive
Cn1nnnc1Sc1ncnc2scc(-c3cccs3)c12 | -5.79% (inactive) | 
CN(C)c1cccc(-c2ncnc(N3CCC(C(N)=O)CC3)n2)c1 | 5.23% (inactive) | 

Structure (SMILES) | activity change, negative = inhibition | Potency
Cc1ccc(NS(=O)(=O)c2cc3c(cc2Cl)NC(=O)C3)cc1C | -1.13% (inactive) | 
COc1cc(O)c(C(CC(=O)N2CCC(Cc3ccccc3)CC2)c2ccc(OC)c(OC)c2)c(OC)c1 (stereo not given) | 4.43% [at 228 µM] (inactive) | 
O=S(=O)(c1ccc2c(c1)OCCO2)N1CCN(S(=O)(=O)c2cccc(Cl)c2F)CC1 | -2.63% (inactive) | 
O=C1CCc2cc(S(=O)(=O)Nc3ccc4ccccc4c3)ccc2N1 | -6.37% (inactive) | 
Cn1ccc2cc(-c3ccc4ncnc(NCc5cccc(F)c5)c4c3)ccc21 | -0.275% (inactive) | 
O=C(OCC#CCSc1nnc(-c2cccc3ccccc23)o1)C1CCCC1 | -0.608% (inactive) | 
COc1ccc([S+](=O)([O-])N2CCCN([S+](=O)([O-])c3ccc(OC)c(N)c3)CC2)cc1N | -0.27% (inactive) | 
Cc1ccc(OCCn2c(CCNC(=O)c3ccc(Br)o3)nc3ccccc32)cc1 | -1.02% (inactive) | 
COc1ccc(C2=Nn3c(nnc3-c3cc(OC)cc(OC)c3)SC2)cc1 | 5.21% (inactive) | 
Cc1ccccc1-c1nnc(NC(=O)Nc2ccc3ccccc3c2)s1 | 8.35% (inactive) | 
COc1ccc(C(=O)Nc2ccc(-c3nc4ccccc4[nH]3)cc2)cc1OC | -0.868% (inactive) | 
CC(C)Oc1ccc(C(=O)Nc2ccc(-c3nc4ccccc4[nH]3)cc2)cc1 | -1.55% (inactive) | 
CC(=O)Nc1sc2c(c1-c1cccc3[nH]ncc13)CCNC2 | -1.12% (inactive) | 
O=C1CC(c2ccccc2)CC2=C1C1(CCCC1)N=C(Nc1nc3ccccc3o1)N2 (stereo not given) | 0.731% (inactive) | 
Cn1nnnc1Sc1ncnc2scc(-c3cccc4ccccc34)c12 | 2.19% (inactive) | 
C#CCOc1cc(C2=Nn3c(nnc3-c3ccc(OCC(C)=O)cc3)SC2)ccc1OC | -2.47% (inactive) | 
O=C1CCCC2=C1C(c1[nH]ncc1Cl)N=C(Nc1ccn[nH]1)N2 (stereo not given) | -3.46% (inactive) | 
Cc1ccc(OCCn2c(CCNC(=O)c3c(F)cccc3F)nc3ccccc32)cc1 | 2.21% (inactive) | 
O=C(/C=C/c1ccc(OC(F)(F)F)cc1)Nc1cccc([S+](=O)([O-])Nc2ccccc2F)c1 | 7.8% (inactive) | 
CC(C)(C)OC(=O)N1CCN(c2ccc(NCc3ccoc3-c3ccc(C#N)cc3)cc2)CC1 | 3.7% (inactive) | 
